Results reported in PubChem BioAssay (NCATS).
Records with an inconclusive call do not appear. A number with no mark means an inactive call. Calls of active or inactive are those of the source. The call rests on the fitted dose curve; in most records, active means well fitted inhibition curve with a large enough effect; inconclusive means small, poorly fitted or top-dose-only effect; inactive means no such curve, though single readings can be large or run the other way.

Assay: BET inhibitor-based combinations targeting novel dependencies in MECOM-rearranged (r) AML: HNT-34 cell line (AID 2202234); further: nearly all actives have a fitted effect of over 35% in size;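 on viability (% of control): plate controls were vehicle wells for no effect and cell-free wells for full effect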
Settings: HNT-34 AML viability, CellTiter-Glo luminescence, 48 h; series mostly up to 46 µM; viability (% of control): at the top concentration
Procedure, shortened: (§1)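 Seeding density was 500 cells/well, and drug exposure lasted 48 hr under standard culture conditions. Read-out used CellTiter-Glo reagent with a 15 min room-temperature incubation before luminescence measurement; AUC and Z-AUC summarize the normalized responses.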
Potency means the concentration at half of the fitted maximal effect.

| SMILES | viability (% of control) | Potency |
| --- | --- | --- |
| C=CCN1C[C@H](C(=O)N(CCCN(C)C)C(=O)NCC)CC2c3cccc4[nH]cc(c34)C[C@H]21 (stereo not given in full) | 105% |  |
| CCOC(=O)C1=C(C)NC(=S)NC1c1cccc(O)c1 (stereo not given) |  | 18600 nM (active) |
| CC(=O)NCCCS(=O)(=O)O | 96.4% [at 15.6 µM] |  |
| CC(=O)Nc1cc(Oc2ccc3c(nc(Nc4ccc(F)cc4F)n3C)c2C)ccn1 |  | 118 nM (active) |
| COc1cc2c(cc1OC)CN(CCc1ccc(-n3nnc(-c4cc(OC)c(OC)cc4NC(=O)c4cc(=O)c5ccccc5o4)n3)cc1)CC2 | 93.8% [at 0.315 µM] |  |
| CCCCCCCOc1ccc(CCC(N)(CO)CO)cc1C(F)(F)F |  | 14800 nM (active) |
| CC(C)n1ncnc1-c1cn2c(n1)-c1ccc(O[C@@H](C)C(N)=O)cc1OCC2 |  | 18600 nM (active) |
| C[C@@H]1C(=O)OC2[C@H](O)[C@]34[C@H]5C[C@@H](C(C)(C)C)[C@]36[C@@H](OC(=O)[C@@H]6O)O[C@@]4(C(=O)O5)[C@]21O (stereo not given in full) | 108% |  |
| Fc1cccc(-n2cnc3c(NCc4nc5c(F)c(F)ccc5[nH]4)nc(N4CCOCC4)nc32)c1 |  | 296 nM (active) |
| C[C@H]1CC2[C@@H]3CCC4=CC(=O)C=C[C@]4(C)[C@@]3(F)[C@@H](O)C[C@]2(C)[C@@]1(O)C(=O)CO (stereo not given in full) | 89.1% |  |
| CCCc1cc(C(=O)N[C@H](Cc2ccc(-c3cccc(OC(F)(F)F)c3)nc2)C(=O)N[C@@H]2CCNC2)sc1C |  | 11800 nM (active) |
| COC(=O)Nc1nc2ccc(C(=O)c3ccccc3)cc2[nH]1 |  | 263 nM (active) |
| CCS(=O)(=O)N1CCC(C(C)n2c(C)c(C(=O)NCc3c(OC)cc(C)[nH]c3=O)c3ccccc32)CC1 (stereo not given) | 109% |  |
| O=C(Nc1cnn2ccc(N3CCC[C@@H]3c3cc(F)ccc3F)nc12)N1CC[C@H](O)C1 | 97.6% |  |
| COc1cc2c3c(n(CCCn4ccnc4)c(=O)c2cc1OC)-c1cc2c(cc1C3=O)OCO2 |  | 26.3 nM (active) |
| C[C@@H]1COCCN1c1cc(-c2ccnn2C)c2ccnc(-c3ccn[nH]3)c2n1 |  | 296 nM (active) |
| CNC(=O)c1c(C)oc2cc(Oc3ncnc4cc(OC)c(OC)cc34)ccc12 | 101% |  |

Assay: BET inhibitor-based combinations targeting novel dependencies in MECOM-rearranged (r) AML: UCSD-AML1 cell line (AID 2202235); further: nearly all actives have a fitted effect of over 40% in size;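 on viability (% of control): plate controls were DMSO vehicle wells for no effect and blank wells for full effect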
Settings: UCSD-AML1 AML cells viability, CellTiter-Glo, 48 h; series mostly up to 46 µM; viability (% of control): at the top concentration
Procedure, shortened: as §1

| SMILES | viability (% of control) | Potency |
| --- | --- | --- |
| C=CCN1C[C@H](C(=O)N(CCCN(C)C)C(=O)NCC)CC2c3cccc4[nH]cc(c34)C[C@H]21 (stereo not given in full) | 110% |  |
| CCCC[C@@H](C=O)NC(=O)[C@H](CC(C)C)NC(=O)OCc1ccccc1 | 104% |  |
| CC(=O)NCCCS(=O)(=O)O | 103% [at 15.6 µM] |  |
| CC(=O)Nc1cc(Oc2ccc3c(nc(Nc4ccc(F)cc4F)n3C)c2C)ccn1 |  | 235 nM (active) |
| C[C@@H]1CC(=O)Nc2cccc(-c3ccc4c(c3)c(-c3cnn(C)c3)nn4C)c2N1 |  | 2630 nM (active) |
| COc1cc2c(cc1OC)CN(CCc1ccc(-n3nnc(-c4cc(OC)c(OC)cc4NC(=O)c4cc(=O)c5ccccc5o4)n3)cc1)CC2 | 106% [at 0.315 µM] |  |
| O=C(O)CNC(=O)c1ncc(-c2cccc(Cl)c2)cc1O | 117% |  |
| CCC(=O)O[C@]1(C(=O)CO)CC[C@H]2[C@@H]3CCC4=CC(=O)CC[C@]4(C)[C@H]3CC[C@@]21C | 109% |  |
| CCCCCCCOc1ccc(CCC(N)(CO)CO)cc1C(F)(F)F |  | 10500 nM (active) |
| CC(C)n1ncnc1-c1cn2c(n1)-c1ccc(O[C@@H](C)C(N)=O)cc1OCC2 |  | 5250 nM (active) |
| C[C@@H]1C(=O)OC2[C@H](O)[C@]34[C@H]5C[C@@H](C(C)(C)C)[C@]36[C@@H](OC(=O)[C@@H]6O)O[C@@]4(C(=O)O5)[C@]21O (stereo not given in full) | 117% |  |
| Fc1cccc(-n2cnc3c(NCc4nc5c(F)c(F)ccc5[nH]4)nc(N4CCOCC4)nc32)c1 |  | 296 nM (active) |
| CN1CCN(C(=O)[C@H]2[C@@H](C(=O)O)[C@H]3CC[C@@H]2O3)CC1 | 104% [at 8.46 µM] |  |
| Cn1cc(/C=C/C(=O)c2cccc(F)c2)cc1/C=C/C(=O)NO |  | 4170 nM (active) |
| Cc1c(F)cccc1NC(=O)Nc1ccc(Cl)c(S(=O)(=O)[C@H]2CCCNC2)c1O | 114% |  |
| c1ccc2[nH]c(-c3cscn3)nc2c1 | 100% |  |
| CCCc1cc(C(=O)N[C@H](Cc2ccc(-c3cccc(OC(F)(F)F)c3)nc2)C(=O)N[C@@H]2CCNC2)sc1C |  | 10500 nM (active) |
| COC(=O)Nc1nc2ccc(C(=O)c3ccccc3)cc2[nH]1 |  | 296 nM (active) |
| CCS(=O)(=O)N1CCC(C(C)n2c(C)c(C(=O)NCc3c(OC)cc(C)[nH]c3=O)c3ccccc32)CC1 (stereo not given) | 110% |  |
| CC#CC(=O)N1CC[C@@H](n2c(=O)n(-c3ccc(Oc4ccccc4)cc3)c3c(N)ncnc32)C1 | 58.4% |  |
| COc1cc2c3c(n(CCCn4ccnc4)c(=O)c2cc1OC)-c1cc2c(cc1C3=O)OCO2 |  | 20.9 nM (active) |
| C[C@@H]1COCCN1c1cc(-c2ccnn2C)c2ccnc(-c3ccn[nH]3)c2n1 |  | 66.1 nM (active) |
| CNC(=O)c1c(C)oc2cc(Oc3ncnc4cc(OC)c(OC)cc34)ccc12 | 106% |  |
